The target in test [1] is Cytochrome P450 3A4 (Homo sapiens) (UniProt P08684). As to the kind of experiment: qHTS Assay for Activators of Cytochrome P450 3A4 (AID 885). Note: nearly all actives have a fitted effect of over 65% in size. An outline of the steps: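 Quantitative HTS format: compounds preincubated with 20nM human CYP3A4 and Luciferin-PPXE substrate at KM, reaction started by NADPH regeneration, stopped after 60 min, luciferase luminescence read 20 min later.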

Test [2] in a line: Confirmation and Secondary Assay for Modulators of Hemoglobin Beta Chain Splicing at IVS2 654 locus (AID 910).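 Note: HeLa cells stably carrying EGFP split by mutant beta-globin IVS2-654 intron; per-well total GFP intensity by laser scanning cytometry after 2-day treatment; % of control where 0% means no effect.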 In a few lines:
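Readout: per-well total peak green fluorescence (488 nm ex, 500–520 nm em) from objects 5–250 µm, reflecting correct splicing of an EGFP-654 reporter. Compounds were applied for 2 days at 37 °C to overnight-plated HeLa EGFP-654 cells; controls were DMSO and 500 nM IVS2-654 PNA.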

The nature of test [3]: Confirmation and Secondary Assay for Modulators of Hemoglobin Beta Chain Splicing at IVS2 705 locus (AID 930).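 Note: HeLa cells stably expressing the EGFP-705 splicing reporter; GFP fluorescence per well restored by corrected splicing of the IVS2-705 intron in EGFP; % of control where 0% means no effect.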 In a few lines:
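Secondary splice-site specificity test uses HeLa expressing CMV-driven EGFP interrupted by IVS2-705; cells were treated 2 days at 37C with 500 nM antisense PNA as positive control.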

The nature of test [4]: qHTS Assay for Lipid Storage Modulators (AID 1519; calls by dose curve; for activity change, negative = inhibition: % is set by controls: 0 for no effect and ±100 for the full control effect). The conditions noted are these: Drosophila S3 cells, BODIPY lipid droplet/cell ratio, laser cytometry, cells loaded with oleic acid. In a few lines:
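Cells seeded at 5,000 per well were treated with compounds over a concentration series and loaded with oleic acid (400 uM, as added). Lipid droplet fluorescence (488 nm excitation, 500-530 nm channel) was read by laser-scanning cytometry and normalized to 20 uM Triacsin C.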
In general terms: In qHTS, concentration-response curves come from the screen itself.

Test [5] has as its target Alpha-galactosidase (Coffea arabica) (UniProt Q42656). In words: Counterscreen for Glucocerebrosidase Inhibitors: qHTS Assay for Coffee Bean alpha-Galactosidase at pH 5.9 (AID 998).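 Note: plate controls were uninhibited enzyme for no effect and no-enzyme basal signal for full effect.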 An outline of the steps:
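Compounds were titrated from 0.7 nM to 77 uM against green coffee bean alpha-galactosidase (2 nM) using 80 uM fluorogenic 4-methylumbelliferyl substrate. After 20 min at room temperature, reactions were stopped at pH 10 and read by fluorescence.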
Background: A counterscreen serves to expose hits that act by an unwanted route or on another target.

Test [6] deals with Cytochrome P450 2D6 (Homo sapiens) (UniProt P10635). As to the kind of experiment: Cytochrome P450 family 2 subfamily D member 6 (CYP2D6) small molecule antagonists: luciferase biochemical (cell-free) qHTS assay (AID 1645840; active = well fitted curve in the direction sought with a large enough effect in the repeat runs; an effect the other way counts as inactive or inconclusive; note: potency is the fitted concentration of half-maximal effect; nearly all actives have a fitted effect of over 55% in size). An outline of the steps:
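P450-Glo luminescent screen: recombinant CYP2D6 enzyme–proluciferin substrate mix preincubated with compound 10 min at room temperature, then NADPH regeneration added for 1 h at room temperature. Detection reagent added for 20 min; luciferin light read as relative luminescence units.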

In test [7] the target is Cytochrome P450 2C9 (Homo sapiens) (UniProt P11712). In words: Cytochrome P450 family 2 subfamily C member 9 (CYP2C9) small molecule antagonists: luciferase biochemical (cell-free) qHTS assay (AID 1645842; active = well fitted curve in the direction sought with a large enough effect in the repeat runs; an effect the other way counts as inactive or inconclusive; note: % is set by controls: 0 for no effect and ±100 for the full control effect; nearly all actives have a fitted effect of over 55% in size). An outline of the steps:
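Luminescence, after 20 min with luciferin detection reagent, reflected CYP2C9 turnover during a 1 h NADPH-driven reaction at 37C. Enzyme-substrate mix contained 0.4% bovine serum albumin and was preincubated with compound 10 min at room temperature.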

The target of test [8] is Glutathione peroxidase 1 (Homo sapiens) (UniProt P07203). In words: Primary qHTS Assay for Inhibitors of Recombinant Selenoprotein Glutathione Peroxidase 1 (GPX1) (AID 1845191). Note: % is set by controls: 0 for no effect and ±100 for the full control effect; nearly all actives have a fitted effect of over 65% in size. An outline of the steps: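 10 nM GPX1 + cpd, 30 min RT; start w/ 1 mM GSH, 0.5 mM cumene hydroperoxide, 0.5 mM NADPH, 100 nM GR, 0.01% BSA; buffer 50 mM Tris-HCl pH 7.5, 2 mM EDTA, 150 mM NaCl; Fl 340/450, 0 & 15 min.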
Chain of Glutathione peroxidase 1 (Homo sapiens) (P07203 whole entry, looked up): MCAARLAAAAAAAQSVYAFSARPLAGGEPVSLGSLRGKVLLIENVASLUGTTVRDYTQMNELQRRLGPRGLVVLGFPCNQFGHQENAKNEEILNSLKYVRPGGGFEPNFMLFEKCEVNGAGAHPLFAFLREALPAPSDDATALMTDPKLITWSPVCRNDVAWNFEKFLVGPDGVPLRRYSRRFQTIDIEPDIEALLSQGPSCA

Where [9] appears, read: measured here: cell count channel max response.
Setting [10] is: measured here: lipid channel max response.

Records with an inconclusive call do not appear. Active and inactive are the calls of the source. Unless noted, calls come from the whole dose curve; as a rule, active = well fitted curve in the direction sought with a large enough effect; inconclusive = small, poorly fitted or top-dose-only effect, or another doubt; inactive = no such curve, though single readings can be large; an effect the other way counts as inactive or inconclusive.

These results are taken from PubChem BioAssay (NCATS).

Chain of Cytochrome P450 3A4 (Homo sapiens) (P08684 whole entry, looked up): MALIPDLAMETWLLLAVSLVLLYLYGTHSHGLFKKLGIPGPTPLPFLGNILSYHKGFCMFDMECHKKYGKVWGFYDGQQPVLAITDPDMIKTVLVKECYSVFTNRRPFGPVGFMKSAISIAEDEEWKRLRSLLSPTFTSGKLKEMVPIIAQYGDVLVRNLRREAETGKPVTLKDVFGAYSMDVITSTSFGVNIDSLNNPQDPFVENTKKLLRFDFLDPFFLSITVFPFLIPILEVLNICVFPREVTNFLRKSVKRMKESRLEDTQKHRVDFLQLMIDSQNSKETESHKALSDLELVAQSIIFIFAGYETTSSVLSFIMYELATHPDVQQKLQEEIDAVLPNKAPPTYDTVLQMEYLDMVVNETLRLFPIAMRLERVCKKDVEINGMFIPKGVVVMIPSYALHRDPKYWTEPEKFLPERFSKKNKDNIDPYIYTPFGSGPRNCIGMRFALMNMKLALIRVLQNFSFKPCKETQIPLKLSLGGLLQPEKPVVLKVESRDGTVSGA
Chain of Alpha-galactosidase (Coffea arabica) (Q42656 whole entry, looked up): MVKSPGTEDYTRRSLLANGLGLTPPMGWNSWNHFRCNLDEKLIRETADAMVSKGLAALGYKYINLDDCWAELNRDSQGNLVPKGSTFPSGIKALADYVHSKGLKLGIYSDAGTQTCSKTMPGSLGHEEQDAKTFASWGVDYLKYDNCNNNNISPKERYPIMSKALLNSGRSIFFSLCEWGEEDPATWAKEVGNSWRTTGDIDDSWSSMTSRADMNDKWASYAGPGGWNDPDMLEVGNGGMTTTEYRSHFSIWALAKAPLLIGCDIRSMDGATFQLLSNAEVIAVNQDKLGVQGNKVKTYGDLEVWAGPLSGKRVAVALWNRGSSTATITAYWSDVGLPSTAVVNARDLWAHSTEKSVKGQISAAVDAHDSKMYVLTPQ
Chain of Cytochrome P450 2D6 (Homo sapiens) (P10635 whole entry, looked up): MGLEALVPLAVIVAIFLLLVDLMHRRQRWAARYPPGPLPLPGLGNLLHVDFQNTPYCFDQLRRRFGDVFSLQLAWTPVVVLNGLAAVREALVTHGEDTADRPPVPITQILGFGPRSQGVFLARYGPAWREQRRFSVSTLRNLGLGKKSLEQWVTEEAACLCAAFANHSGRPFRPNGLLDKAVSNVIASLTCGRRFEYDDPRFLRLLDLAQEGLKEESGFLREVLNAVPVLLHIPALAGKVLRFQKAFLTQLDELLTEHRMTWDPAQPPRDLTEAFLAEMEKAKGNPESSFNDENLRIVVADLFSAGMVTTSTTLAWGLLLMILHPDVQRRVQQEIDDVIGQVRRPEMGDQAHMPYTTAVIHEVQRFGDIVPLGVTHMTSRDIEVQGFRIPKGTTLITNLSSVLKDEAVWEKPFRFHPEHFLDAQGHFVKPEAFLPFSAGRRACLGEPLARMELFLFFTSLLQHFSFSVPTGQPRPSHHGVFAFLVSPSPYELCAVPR
Chain of Cytochrome P450 2C9 (Homo sapiens) (P11712 whole entry, looked up): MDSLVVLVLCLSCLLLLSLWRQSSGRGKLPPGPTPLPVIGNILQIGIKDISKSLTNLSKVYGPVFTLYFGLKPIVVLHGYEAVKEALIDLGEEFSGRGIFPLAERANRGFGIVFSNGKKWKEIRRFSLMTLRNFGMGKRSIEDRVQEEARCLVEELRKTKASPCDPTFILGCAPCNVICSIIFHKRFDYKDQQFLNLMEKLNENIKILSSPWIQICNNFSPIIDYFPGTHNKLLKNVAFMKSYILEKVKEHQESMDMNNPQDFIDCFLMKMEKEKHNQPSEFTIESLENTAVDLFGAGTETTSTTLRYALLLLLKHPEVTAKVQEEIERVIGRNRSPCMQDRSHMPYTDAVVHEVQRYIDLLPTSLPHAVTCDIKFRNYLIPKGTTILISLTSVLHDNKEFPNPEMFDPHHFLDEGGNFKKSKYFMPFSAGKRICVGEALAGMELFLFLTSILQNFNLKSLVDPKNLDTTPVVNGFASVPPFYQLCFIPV

`CC1CC[C@@]2(OC1)OC1C(O)C3C4CC[C@H]5CC(O[C@@H]6O[C@@H](CO)[C@H](OC7OC(CO)C(O)C(OC8OCC(O)C(O)[C@H]8O)[C@@H]7O[C@@H]7OC(CO)[C@H](O)[C@@H](O[C@@H]8OC(CO)C(O)C(O)C8O)C7O)C(O)C6O)C(O)C[C@]5(C)C4CC[C@]3(C)C1C2C` (stereo not given in full): the Potency result in test [1], in test [2] and in test [3] was “inactive” in each case. Further, the activity change, negative = inhibition in test [4] (at 57.5 µM (top of the series)) is -0.601% (inactive). Also, the max response in test [4] (setting [9]) was -28.8%; in test [4] (setting [10]), -26%.

For the compound `NC(N)=NN=Cc1c(Cl)cccc1Cl`, the compound was called inactive in test [5]. For the same compound, the activity change, negative = inhibition in test [4] (at 25.7 µM (top of the series)) is -2.38% (inactive). The max response in test [4] (setting [9]) is -4.82%; in test [4] (setting [10]), -7.49%.

As to `NC(=NCCCC(N)C(=O)O)N[N+](=O)[O-]` (stereo not given), the Potency result in test [2] and in test [3] was “inactive” throughout. Further, the activity change, negative = inhibition in test [4] (at 57.5 µM (top of the series)) was 0.218% (inactive). In addition, the max response in test [4] (setting [9]) is -5.56%; in test [4] (setting [10]) it was -2.81%.

Consider `COc1c(CC=C(C)C)c2c(c3oc(=O)c(-c4ccc(O)cc4)c(O)c13)C=CC(C)(C)O2`, for which the Potency entry in test [1], in test [2] and in test [3] was “inactive” throughout. For the same compound, the activity change, negative = inhibition in test [4] (at 57.5 µM (top of the series)) was 3.02% (inactive). The max response in test [4] (setting [9]) is 14.5%; in test [4] (setting [10]), 15.5%.

In the case of `CN1CC(CNC(=O)OCc2ccccc2)CC2c3cccc4c3c(cn4C)CC21` (stereo not given), the Potency entry in test [2] and in test [3] was “inactive” throughout. Moreover, in test [4] (at 57.5 µM (top of the series)), the activity change, negative = inhibition was 7.09% (inactive). Besides, the max response is -1.98% in test [4] (setting [9]) and 5.84% in test [4] (setting [10]).

Turning to `CCN1CCN(C(c2ccc(Cl)cc2)c2ccc(Cl)cc2)CC1`, the Potency in test [6] was 0.952 µM (active). Also, the Potency entry in test [7] and in test [8] was “inactive” in each case.

As to `CC(=O)OC1C2C(OC(=O)Cc3ccccc3)C(C)CC2(OC(C)=O)C(=O)/C(C)=C/C2C(CC[C@@]13CO3)C2(C)C` (stereo not given in full), the Potency entry in test [1], in test [2] and in test [3] was “inactive” throughout. Also, in test [4] (at 57.5 µM (top of the series)), the activity change, negative = inhibition was -0.982% (inactive). The results for the max response in test [4] (setting [9]) and in test [4] (setting [10]) were -2.07% and -2.51%, respectively.
